Assay results as given in ChEMBL document CHEMBL3433997, “St. Jude Leishmania screening dataset” (2016).
“And” between values parts separate entries of the source, which are not always exact repeats. Equal entries are not always repeated.

Legend:
Assay type in all cases: functional
[1] = biological target: Solute carrier family 2, facilitated glucose transporter member 1 (Homo sapiens) (UniProt P11166); assay: ST_JUDE_LEISH: Cytotoxicity at 2uM final concentration against transgenic Leishmania Mexicana promastigotes LmGLUT1 that are glucose transport deficient and complemented with the human glucose transporter GLUT1. Activity is measured by DNA content using SYBR green in vitro
[2] = biological target: Hexose transporter 1 (Plasmodium falciparum) (UniProt O97467); assay: ST_JUDE_LEISH: Cytotoxicity at 2uM final concentration against transgenic Leishmania Mexicana promastigotes LmPfHT that are glucose transport deficient and complemented with the Plasmodium falciparum hexose transporter. Activity is measured by DNA content using SYBR green in vitro
[3] = biological target: Glucose transporter (Leishmania mexicana) (UniProt O61059); assay: ST_JUDE_LEISH: Cytotoxicity at 2uM final concentration against transgenic Leishmania Mexicana promastigotes LmGT2 that are glucose transport deficient and complemented with the L. Mexicana glucose transporter 2. Activity is measured by DNA content using SYBR green in vitro

Solute carrier family 2, facilitated glucose transporter member 1 (Homo sapiens), sequence (P11166 whole entry): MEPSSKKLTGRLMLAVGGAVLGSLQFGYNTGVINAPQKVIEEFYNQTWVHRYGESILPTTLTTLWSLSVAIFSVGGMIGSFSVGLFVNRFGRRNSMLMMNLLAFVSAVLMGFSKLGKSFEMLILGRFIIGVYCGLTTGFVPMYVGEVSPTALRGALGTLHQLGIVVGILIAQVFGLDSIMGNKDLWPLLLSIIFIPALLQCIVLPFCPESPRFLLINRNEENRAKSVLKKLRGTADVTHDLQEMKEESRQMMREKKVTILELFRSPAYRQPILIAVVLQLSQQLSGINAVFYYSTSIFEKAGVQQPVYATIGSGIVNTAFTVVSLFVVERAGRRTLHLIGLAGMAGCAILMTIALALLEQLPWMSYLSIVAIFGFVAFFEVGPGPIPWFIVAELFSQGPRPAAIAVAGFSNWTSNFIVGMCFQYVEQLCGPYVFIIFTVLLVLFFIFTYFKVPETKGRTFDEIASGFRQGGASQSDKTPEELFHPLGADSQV

SMILES | inhibition [1] | inhibition [2] | inhibition [3]
c1ccc2c(NCCCCCCCCCNc3c4ccccc4nc4ccccc34)c3ccccc3nc2c1 | 3.03% | 6.11% | 2.42%
COc1ccc(OC)c(CNCC(O)c2cc(C(F)(F)F)cc(C(F)(F)F)c2)c1 (stereo unspecified) | 5.31% | 6.21% | 3.49%
O=C(/C=C/c1ccsc1)NC1CCC(CN2CCC(c3c[nH]c4ccccc34)CC2)CC1 (stereo unspecified) | 1.44% | -2.35% | -0.88%
O=C(/C=C/c1c(Cl)cccc1Cl)NC1CCC(CN2C3CCC2CC(c2c[nH]c4ccccc24)C3)CC1 (stereo unspecified) | 2.07% | 1.89% | -0.2%
COc1ccc(NC(=S)NC(NC(=O)CF)C(Cl)(Cl)Cl)cc1[N+](=O)[O-] (stereo unspecified) | 3.05% | -3.38% | -1.65%
O=C(NC1CCN(CC2(c3ccc(Cl)cc3)CCC2)CC1)c1cscn1 | 1.16% | -2.56% | 0.83%
Cc1c(C)c2c(c(C)c1O)CC[C@@](C)(C(=O)NC1CCC(CN3CCC(c4c[nH]c5ccccc45)CC3)CC1)O2 (stereo partly specified) | 6.35% | 5.08% | 3.01%
Oc1ccc(Cl)cc1CN1CCC(CCOC(c2ccccc2)c2ccccc2)CC1 | 9.61% | 9.6% | 7.84%
C1=C(c2c[nH]c3ccccc23)CCN(Cc2ccccc2)C1 | 1.51% | 0.32% | -0.23%
N#Cc1c(Cl)cccc1Oc1ccc(S(=O)(=O)NC2CCC(CN3CCC(c4c[nH]c5ccccc45)CC3)CC2)cc1 (stereo unspecified) | 0.9% and 1.4% | 1.87% and 1.07% | 0.19% and -0.57%
Cc1[nH]c2ccccc2c1C1=CCN(CC2CC2C(=O)c2ccccc2)CC1 (stereo unspecified) | 10.7% | 9.13% | 8.4%
CNC(=O)c1ccc2[nH]cc(C3CCN(CC4CCN(C(=O)/C=C/c5ccc(Cl)c(Cl)c5)CC4)CC3)c2c1 | 1.1% | -0.15% | 0.08%
CCc1ccc(CC(C)NCC(O)c2ccccc2)cc1 (stereo unspecified) | 1.06% | 1.04% | 1.94%
Cc1ccc(C(=O)Nc2ccnc(N(C)C3CCN(Cc4cccc(O)c4)CC3)c2)cn1 | 3.48% | 1.94% | 1.3%
CS(=O)(=O)Nc1ccc2[nH]cc(C3CCN(CC4CCC(NC(=O)/C=C/c5ccc(Cl)c(Cl)c5)CC4)CC3)c2c1 (stereo unspecified) | 0.82% | 6.93% | -0.55%
CN1CCC(N(C)c2nccc(N3CCN(Cc4cncn4Cc4ccccc4)CC3)n2)CC1 | 12.8% | 12.8% | 10.8%

SMILES | inhibition [1] | inhibition [2] | inhibition [3]
CC(=O)Nc1ccc2[nH]cc(C3CCN(CC4CCC(NC(=O)/C=C/c5ccc(Cl)c(Cl)c5)CC4)CC3)c2c1 (stereo unspecified) | -0.34% and -0.54% | -0.56% and -1.03% | 0.33% and -0.43%
O=C(c1cccs1)N(Cc1cccc(-c2ccc(CNC3CCCC3)cc2)c1)C1CCN(Cc2ccccc2)CC1 | 10.1% | 10% | 9.21%
CC1(C)CCCN(C(=O)Cc2ccc3c(c2)CCCC3)C1CN1CC=CC1 (stereo unspecified) | 8.1% | 8.82% | 8.93%
COC(=O)c1ccc(CC(C)NCC(O)c2ccc(F)c(Cl)c2)cc1 (stereo unspecified) | 0.56% | 0.78% | 2.31%
CC(=O)N(Cc1ccccc1-c1ccc(CNCCc2ccccc2)cc1)C1CCN(Cc2ccccc2)CC1 | 2.55% | 2.41% | 1.25%
Cc1[nH]c2ccccc2c1C1CCN(CC2CCC(NC(=O)/C=C/c3ccc(Cl)c(Cl)c3)CC2)CC1 (stereo unspecified) | 6.8% | 6.35% | 7.15%
Cc1ccc(C)c(N2CCN(Cc3ccccc3O)CC2)c1 | 0.11% | 1.02% | 2.41%
CC(=O)C1(c2ccccc2)CCN(CCC(NC(=O)c2cc(C(F)(F)F)cc(C(F)(F)F)c2)c2ccc(Cl)c(Cl)c2)CC1 (stereo unspecified) | -0.39% | 0.71% | 5.98%
OC(CNC12CC3CC(CC(C3)C1)C2)c1cccc(C(F)(F)F)c1 (stereo unspecified) | -1.52% | -1.19% | -0.45%
CN1CC=C(c2c[nH]c3ccc(-c4ccccc4)cc23)CC1 | 7.91% | 2.99% | 5.76%
CC(=O)N(Cc1ccc(-c2ccc(CNCCc3ccccc3)cc2)cc1)C1CCN(Cc2ccccc2)CC1 | 1.67% | 1.69% | 1.11%
FC(F)(F)c1ccc(NC(=S)NC2CCC(CN3CCC(c4c[nH]c5ccccc45)CC3)CC2)cc1 (stereo unspecified) | 13.2% and 1.58% | 12.7% and 6.46% | 3.66% and 2.93%
CC[C@H]1CN2CC[C@H]1C[C@H]2[C@H](O)c1cc(-c2ccc(C)cc2)nc2ccc(OC)cc12 | 1.44% | 0.47% | -0.1%
Cc1[nH]c2ccccc2c1C1=CCN(CCCCC2(C)C(=O)Nc3cccc(F)c32)CC1 (stereo unspecified) | 0.46% | -0.62% | 0.65%
CC(Cc1ccc(OCc2ccccc2)cc1)NCC(O)c1cccc(Cl)c1 (stereo unspecified) | 5.48% | 3.61% | 4.23%
O=c1c2ccccc2nc(/C=C/c2ccc([N+](=O)[O-])cc2)n1-c1ccccn1 | 10.9% | 11% | 6.71%
